Measured values as given in PubChem BioAssay (NCI).
Where “and” joins values, the source holds several entries; their conditions need not be identical. Identical values can stand only once. The panel holds about 79,000 compounds, 15% with a hit somewhere; the sample as a whole holds those more often. The source holds several records for some structures; these can differ, active in one and inactive in another. Calls of active or inactive are those of the source. Cut-off read from the data, not from the text of the source: active = growth inhibition above about 70%; inactive = the rest.

Assays:
[1] = NCI Yeast Anticancer Drug Screen. Data for the rad50 strain (AID 155);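 note: 0% = growth of vehicle-only cultures of the same strain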; conditions: S. cerevisiae rad50 strain growth inhibition, stronger effect = higher value
In short: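 Relative growth inhibition (compound vs vehicle) was measured in yeast with a defined repair-gene alteration.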

[2] = NCI Yeast Anticancer Drug Screen. Data for the mec2-1 strain (AID 157); conditions: S. cerevisiae mec2-1 strain, stronger effect = higher value
In short: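 Growth inhibition is read against vehicle-treated controls after compound exposure of the mec2-1 yeast strain, which is defective in DNA damage repair or cell cycle control.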

[3] = NCI Yeast Anticancer Drug Screen. Data for the sgs1 mgt1 strain (AID 161);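 note: 0% = growth of cultures given vehicle only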; conditions: S. cerevisiae sgs1 mgt1 strain, stronger effect = higher value
In short: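 Percent growth inhibition was derived by comparing compound-exposed mutant yeast with vehicle-exposed cultures. The strain carries alterations in DNA damage repair.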

[4] = NCI Yeast Anticancer Drug Screen. Data for the cln2 rad14 strain (AID 165);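 note: 0% = growth equal to vehicle treated cultures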; conditions: S. cerevisiae cln2 rad14 strain, stronger effect = higher value
In short: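 Growth inhibition, relative to vehicle-treated controls, is the read-out. The test organism is a yeast strain with defined genetic alterations, cln2 rad14.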

[5] = NCI Yeast Anticancer Drug Screen. Data for the bub3 strain (AID 167); conditions: S. cerevisiae bub3 mutant strain, stronger effect = higher value
In short: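 Screening used yeast with an engineered genetic alteration affecting cell cycle control. Compound-exposed cultures were compared with vehicle cultures, and reduced growth was taken as inhibition.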

[6] = NCI Yeast Anticancer Drug Screen. Data for the mlh1 rad18 strain (AID 175); conditions: S. cerevisiae mlh1 rad18 strain growth inhibition, stronger effect = higher value
In short: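 Cells of a genetically altered yeast strain, deficient in DNA damage repair, were treated with compound. Their growth was then compared with that of vehicle-treated cultures to give inhibition.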

[7] = at 5.0 µM (retest, dose inferred, filed as 0.5)
[8] = at 50.0 µM (retest, dose inferred, filed as 5.0)

Measured: growth inhibition

O=C(COc1ccc(Cl)cc1Cl)Nc1cccc(C(F)(F)F)c1
inactive: [1]; [7] -4% | [1]; [8] -3% | [1]; at 50.0 µM -4.5% | [2]; [7] -18% | [2]; [8] -25% | [2]; at 50.0 µM 7.95% | [3]; [7] -3% | [3]; [8] -2% | [3]; at 50.0 µM 9.65% | [4]; [7] -3% | [4]; [8] -13% | [4]; at 50.0 µM 41.9% | [5]; [7] 12% | [5]; [8] 0% | [5]; at 50.0 µM 1% | [6]; [7] 1% | [6]; [8] 10% | [6]; at 50.0 µM -0.4%

CCCCCCCCCCCCCCCCCCOCC(COP(=O)([O-])OCC[N+](C)(C)C)OC (stereo not drawn)
90% (active) and 20.7% (inactive): [1]; at 50.0 µM
91.5% (active) and -31.4% (inactive): [3]; at 50.0 µM
91.4% (active) and -4.35% (inactive): [2]; at 50.0 µM
inactive: [1]; [7] -16% | [1]; [8] -9% | [2]; [7] -4% | [2]; [8] -28% | [3]; [7] -13% | [3]; [8] -14% | [4]; [7] -1% | [4]; [8] -46% | [5]; [7] -16% | [5]; [8] -28% | [6]; [7] -59% | [6]; [8] -88% | [6]; at 50.0 µM -1.25% and -47%
88.2% (active) and 9.5% (inactive): [4]; at 50.0 µM
90.5% (active) and -7.55% (inactive): [5]; at 50.0 µM

COc1ccc(-c2c(C#N)c(-c3ccc(C)cc3)n(NS(=O)(=O)c3ccccc3)c(=O)c2C#N)cc1
inactive: [1]; at 50.0 µM 40.5% | [2]; [7] 42% | [2]; at 50.0 µM 49.8% | [3]; [7] 41% | [3]; at 50.0 µM 50.8% | [4]; [7] 49% | [4]; [8] 58% | [4]; at 50.0 µM 66% | [5]; [7] 47% | [5]; [8] 56% | [5]; at 50.0 µM 39.6% | [6]; at 50.0 µM 43%
active: [1]; [7] 94% | [1]; [8] 97% | [2]; [8] 94% | [3]; [8] 75% | [6]; [7] 91% | [6]; [8] 95%

Clc1ccc(CNCCCNCc2ccc(Cl)cc2)cc1
inactive: [1]; [8] 15% | [1]; at 50.0 µM 27.8% | [2]; [8] 31% | [2]; at 50.0 µM 23% | [3]; [7] 67% | [3]; [8] 31% | [3]; at 50.0 µM 50.4% | [4]; [7] 49% | [4]; [8] 13% | [5]; [8] 20% | [5]; at 50.0 µM 27.3% | [6]; [8] 13% | [6]; at 50.0 µM 29.9%
active: [1]; [7] 80% | [2]; [7] 100% | [4]; at 50.0 µM 72% | [5]; [7] 91% | [6]; [7] 96%

CN=c1sc2nc(C#N)c(C#N)nc2n1C
inactive: [1]; [7] -15% | [1]; [8] 44% | [2]; [7] -8% | [2]; [8] 61% | [2]; at 50.0 µM 40.1% | [3]; [7] -23% | [3]; [8] 35% | [4]; [7] 2% | [4]; [8] 23% | [4]; at 50.0 µM 63.1% | [5]; [7] -22% | [5]; [8] 69% | [6]; [7] -8% | [6]; [8] 58%
active: [1]; at 50.0 µM 85.3% | [3]; at 50.0 µM 75.3% | [5]; at 50.0 µM 89.8% | [6]; at 50.0 µM 81.5%

CCN1CCC(O)(/C=C/c2ccc(C)cc2)C(C(=O)/C=C/c2ccc(C)cc2)C1 (stereo not drawn)
inactive: [1]; [7] 20% | [2]; [7] 15% | [3]; [7] -29% | [4]; [7] 9% | [5]; [7] 14% | [6]; [7] 24%
active: [1]; [8] 98% | [1]; at 50.0 µM 90.1% | [2]; [8] 99% | [2]; at 50.0 µM 91.4% | [3]; [8] 99% | [3]; at 50.0 µM 91.2% | [4]; [8] 99% | [4]; at 50.0 µM 91.8% | [5]; [8] 99% | [5]; at 50.0 µM 90.6% | [6]; [8] 98% | [6]; at 50.0 µM 92.7%

CCCCCCCCCCCCCCCCCC(=O)NCCO
inactive: [1]; [7] -3% | [1]; [8] -6% | [1]; at 50.0 µM -12.3% and 16.8% | [2]; [7] -1% | [2]; [8] -5% | [2]; at 50.0 µM -6.6% and -7.3% | [3]; [7] 0% | [3]; [8] -4% | [3]; at 50.0 µM -20.2% and -8.5% | [4]; [7] 1% | [4]; [8] -8% | [4]; at 50.0 µM -23.9% and 37.4% | [5]; [7] 4% | [5]; [8] 7% | [5]; at 50.0 µM -3.75% and 1.55% | [6]; [7] 0% | [6]; [8] -8% | [6]; at 50.0 µM 3.7% and 10.8%

O=C1C=CC(=O)C(c2ccc3ccccc3c2)=C1
active: [1]; [7] 90% | [1]; [8] 98% | [1]; at 50.0 µM 99% | [2]; [7] 96% | [2]; [8] 99% | [2]; at 50.0 µM 99.1% | [3]; [7] 85% | [3]; [8] 99% | [3]; at 50.0 µM 99.2% | [4]; [7] 73% | [4]; [8] 98% | [4]; at 50.0 µM 98.8% | [5]; [7] 91% | [5]; [8] 97% | [5]; at 50.0 µM 99% | [6]; [7] 97% | [6]; [8] 99% | [6]; at 50.0 µM 99%

CC(=O)c1ccc(N)cc1
active: [1]; [8] 73% | [2]; [8] 100% | [5]; [8] 99% | [6]; [8] 96%
inactive: [1]; [7] 35% | [1]; at 50.0 µM 7.3% | [2]; [7] 50% | [2]; at 50.0 µM 15.3% | [3]; [7] 7% | [3]; [8] 52% | [3]; at 50.0 µM 26.8% | [4]; [7] 12% | [4]; [8] 39% | [4]; at 50.0 µM -1.3% | [5]; [7] 30% | [5]; at 50.0 µM -2.8% | [6]; [7] 62% | [6]; at 50.0 µM 20.1%

CCCCCCCCCC(=O)c1ccc(O)c(O)c1O
inactive: [3]; [7] 44% | [4]; [7] 63%
active: [1]; [7] 99% | [1]; [8] 98% | [1]; at 50.0 µM 90.3% | [2]; [7] 99% | [2]; [8] 98% | [2]; at 50.0 µM 91.8% | [3]; [8] 94% | [3]; at 50.0 µM 93.1% | [4]; [8] 96% | [4]; at 50.0 µM 91.1% | [5]; [7] 77% | [5]; [8] 79% | [5]; at 50.0 µM 90.5% | [6]; [7] 100% | [6]; [8] 99% | [6]; at 50.0 µM 89.7%

Cc1cc(/C=C/C2CCC3CC(C)CCC3N2CCO)c(C)n1-c1ccccc1 (stereo not drawn)
inactive: [1]; [7] 16% | [2]; [7] 19% | [3]; [7] 26% | [4]; [7] 12% | [5]; [7] 21% | [6]; [7] 17%
active: [1]; [8] 95% | [1]; at 50.0 µM 99.1% | [2]; [8] 99% | [2]; at 50.0 µM 98.8% | [3]; [8] 100% | [3]; at 50.0 µM 99.2% | [4]; [8] 90% | [4]; at 50.0 µM 98.8% | [5]; [8] 98% | [5]; at 50.0 µM 98% | [6]; [8] 97% | [6]; at 50.0 µM 97.9%

Clc1nc2nc(Cl)c(Cl)n2nc1Cl
active: [1]; at 50.0 µM 98.5% | [2]; at 50.0 µM 99.7% | [3]; at 50.0 µM 99.5% | [4]; at 50.0 µM 98.8% | [5]; at 50.0 µM 99.3% | [6]; at 50.0 µM 99.5%
inactive: [1]; [7] -4% | [1]; [8] -5% | [2]; [7] -3% | [2]; [8] -7% | [3]; [7] -2% | [3]; [8] -11% | [4]; [7] 4% | [4]; [8] -1% | [5]; [7] -5% | [5]; [8] -8% | [6]; [7] -8% | [6]; [8] -4%

CCCCN(C(=O)CCl)c1ccccc1
inactive: [1]; [7] 2% | [1]; [8] 13% | [1]; at 50.0 µM 50.3% | [2]; [7] -1% | [2]; [8] 9% | [2]; at 50.0 µM 19.1% | [3]; [7] -4% | [3]; [8] 3% | [3]; at 50.0 µM 54.2% | [4]; [7] 1% | [4]; [8] 5% | [4]; at 50.0 µM 20% | [5]; [7] -9% | [5]; [8] -16% | [5]; at 50.0 µM 34.9% | [6]; [7] 0% | [6]; [8] 10%
active: [6]; at 50.0 µM 73.7%

O=C(O)c1ccc(Nc2cnc3ccc(C(F)(F)F)cc3n2)cc1
inactive: [1]; [7] 18% | [1]; [8] 16% | [1]; at 50.0 µM 60.9% | [2]; [7] 4% | [2]; [8] 12% | [2]; at 50.0 µM 41.2% | [3]; [7] 10% | [3]; [8] 13% | [3]; at 50.0 µM 18.2% | [4]; [7] 5% | [4]; [8] 12% | [4]; at 50.0 µM -0.05% | [5]; [7] 5% | [5]; [8] 12% | [5]; at 50.0 µM 4.9% | [6]; [7] 16% | [6]; [8] 16% | [6]; at 50.0 µM 6.7%

CC1(C)CC(=O)C2=C(C1)OC1=C(CC(C)(C)CC1=O)C2c1ccccc1Cl (stereo not drawn)
inactive: [1]; [7] 19% | [1]; [8] 16% | [1]; at 50.0 µM -5.65% | [2]; [7] 12% | [2]; [8] 13% | [2]; at 50.0 µM -7.45% | [3]; [7] 8% | [3]; [8] 10% | [3]; at 50.0 µM -1.9% | [4]; [7] 37% | [4]; [8] 33% | [4]; at 50.0 µM 5.45% | [5]; [7] -11% | [5]; [8] -10% | [5]; at 50.0 µM 13.2% | [6]; [7] 17% | [6]; [8] 17% | [6]; at 50.0 µM -15.2%

CCCCCCCCCCCC(=O)CN1CCOCC1
active: [1]; [8] 99% | [1]; at 50.0 µM 98.9% | [2]; [8] 100% | [2]; at 50.0 µM 99.8% | [3]; [8] 99% | [4]; [8] 99% | [4]; at 50.0 µM 97.8% | [5]; [7] 87% | [5]; [8] 99% | [5]; at 50.0 µM 99.7% | [6]; [8] 99% | [6]; at 50.0 µM 99.2%
inactive: [1]; [7] 34% | [2]; [7] 25% | [3]; [7] 47% | [3]; at 50.0 µM 61.9% | [4]; [7] 39% | [6]; [7] 31%
